Laboratory results as given in PubChem BioAssay.
Active and inactive are the calls of the source. Unless noted, how the calls were made is not given here.

Tests used:
[1] = system: Wnt5a (protein binding on small-molecule microarray); experiment: Wnt5a binders on small-molecule microarray, primary screen, biophysical, 635/667 nm fluorescence (AID 1142); conditions: 635 nm fluorescence, higher = more signal;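 further: fluorescence read at 667 nm with signal to noise per printed feature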
[2] = cell viability in Huh7 cells, primary screen, cytotoxicity control for HCV replication inhibitor project, CellTiter-Glo luminescence, basal, 48 h (AID 1143); conditions: Huh7 HCV replicon, higher = more signal, called active from +8 up or from −8 down;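 further: Huh7 hepatoma cells carrying a hepatitis C replication reporter with no stimulus; test concentration not given here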
[3] = P. aeruginosa biofilm formation inhibitors, primary screen, PAO1 strain, BacTiter-Glo luminescence, LB-PBS (AID 1144); conditions: 12 h, higher = more signal
[4] = CREB reporter modulators without forskolin, primary screen, cell-based, PC12, CRE-LacZ reporter, unstimulated (AID 1145); conditions: no forskolin, luminescence, 4.5 h, higher = more signal, called active from +8 up or from −8 down
[5] = CREB reporter modulators under forskolin, primary screen, cell-based, PC12, CRE-LacZ reporter, forskolin-stimulated (AID 1146); conditions: luminescence, 4.5 h, higher = more signal, called active from +8 up or from −8 down;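 further: PC12 cells with 6xCRE LacZ reporter stimulated by forskolin 10 µM; beta-galactosidase reporter signal reflecting CREB driven transcription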
[6] = biological target: Streptavidin (Streptomyces avidinii) (UniProt P22629); experiment: streptavidin binders on small-molecule microarray, primary screen, artefact control for SMM compound annotation, biophysical, 635/667 nm fluorescence (AID 1147); conditions: streptavidin binding, higher = more signal;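 further: signal reflects streptavidin binding to arrayed compounds as a control protein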
[7] = small-molecule binders of probe aInhba, primary screen, biochemical, small-molecule microarray, 635/667 nm fluorescence (AID 1148); conditions: higher = more signal;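 further: score merges 667nm spot fluorescence with signal-to-noise for antibody binding to printed compounds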
Torsin-1A (Homo sapiens) [8] = biological target: Torsin-1A (Homo sapiens) (UniProt O14656); experiment: torsin A binders from cell lysate, primary screen, small-molecule microarray, wild-type, 635/667 nm (AID 1149); conditions: COS7 hTOR1A-WT lysate, 635 nm fluorescence, higher = more signal
Torsin-1A (Homo sapiens) [9] = biological target: Torsin-1A (Homo sapiens) (UniProt O14656); experiment: small-molecule binders of mutant TOR1A in lysate, primary screen, cell lysate, small-molecule microarray, COS7 lysate, 635/667 nm fluorescence (AID 1150); conditions: COS7 hTOR1A mutant lysate, 635 nm fluorescence, higher = more signal;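 further: score pools 667 nm emission and signal to noise measuring lysate protein binding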
[10] = system: Sonic hedgehog protein (Shh); experiment: small-molecule binders of Shh protein, primary screen, biochemical, small-molecule microarray, 635/667 nm fluorescence (AID 1151); conditions: small-molecule microarray binding, 635 nm fluorescence; higher = more signal;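 further: Shh protein binding to compounds spotted on small-molecule microarray slides; score combines spot fluorescence intensity with signal-to-noise across triplicate slides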
[11] = E. coli DRC41 culture turbidity changes, primary screen, E. coli filamentation inducer project, strain DRC41, OD650, 48 h (AID 1152);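 further: E. coli MC1000 strain DRC41 lacking acrAB efflux pump and sulA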; conditions: E. coli DRC41 (acrAB sulA), higher = more signal, called active from +8 up or from −8 down
[12] = small-molecule binders of probe aLefty1, primary screen, biochemical, small-molecule microarray, 635/667 nm fluorescence (AID 1153); conditions: higher = more signal;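 further: score merges spot fluorescence with signal-to-noise ratio from the scanned slide images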
[13] = PSAC antagonists in infected red cells, primary screen, cell-based, P. falciparum Indochina, OD700, 1 h (AID 1154); conditions: P. falciparum Indochina infected RBC osmotic lysis, higher = more signal, called active from +8 up or from −8 down
[14] = PSAC antagonists in infected red cells, primary screen, cell-based, P. falciparum Indochina, OD700, 2 h (AID 1155);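 further: lysis reports solute entry through the parasite surface anion channel PSAC; channel blockers reduce lysis of infected cells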; conditions: P. falciparum Indochina infected erythrocytes, osmotic lysis OD700; higher = more signal, called active from +8 up or from −8 down
[15] = osmotic lysis modulators in infected erythrocytes, primary screen, PSAC antagonist project, cell-based, P. falciparum Indochina, OD700, 3 h (AID 1156); conditions: higher = more signal, called active from +8 up or from −8 down
[16] = PSAC antagonists in infected red cells, primary screen, cell-based, P. falciparum Indochina, OD700, 18 h (AID 1157); conditions: P. falciparum Indochina infected erythrocytes, osmotic lysis OD700, 18 h; higher = more signal, called active from +8 up or from −8 down
[17] = modulators of S6 phosphorylation in cells, primary screen, cell-based, A549, cytoblot, luminescence, serum-stimulated (AID 1158); conditions: A549 phospho-S6 cytoblot, 5 h, higher = more signal;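 further: serum-stimulated A549 lung adenocarcinoma cells; signal is phosphorylated S6 detected by cytoblot immunostaining with HRP secondary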
[18] = biological target: NADPH oxidase 2 (Homo sapiens) (UniProt P04839); experiment: NOX2-dependent H2O2 signal modulators, primary screen, NOX inhibitor project, cell-based, HEK293-NOX2, PMA-stimulated, Amplex Red fluorescence (AID 1159); conditions: 45 min, higher = more signal, called active from +8 up or from −8 down; further: test concentration not given here
[19] = biological target: NADPH oxidase 4 (Homo sapiens) (UniProt Q9NPH5); experiment: NOX4-dependent H2O2 signal modulators, primary screen, NOX inhibitor project, cell-based, HEK293-NOX4, tetracycline-induced, Amplex Red fluorescence (AID 1160); conditions: 45 min, higher = more signal, called active from +8 up or from −8 down
[20] = biological target: NADPH oxidase 5 (Homo sapiens) (UniProt Q96PH1); experiment: NOX5-dependent H2O2 signal modulators, primary screen, NOX inhibitor project, cell-based, HEK293-NOX5, Amplex Red fluorescence (AID 1161); conditions: HEK293-NOX5, ionomycin, 45 min, higher = more signal
Sequence of NADPH oxidase 5 (Homo sapiens) (Q96PH1 whole entry, looked up): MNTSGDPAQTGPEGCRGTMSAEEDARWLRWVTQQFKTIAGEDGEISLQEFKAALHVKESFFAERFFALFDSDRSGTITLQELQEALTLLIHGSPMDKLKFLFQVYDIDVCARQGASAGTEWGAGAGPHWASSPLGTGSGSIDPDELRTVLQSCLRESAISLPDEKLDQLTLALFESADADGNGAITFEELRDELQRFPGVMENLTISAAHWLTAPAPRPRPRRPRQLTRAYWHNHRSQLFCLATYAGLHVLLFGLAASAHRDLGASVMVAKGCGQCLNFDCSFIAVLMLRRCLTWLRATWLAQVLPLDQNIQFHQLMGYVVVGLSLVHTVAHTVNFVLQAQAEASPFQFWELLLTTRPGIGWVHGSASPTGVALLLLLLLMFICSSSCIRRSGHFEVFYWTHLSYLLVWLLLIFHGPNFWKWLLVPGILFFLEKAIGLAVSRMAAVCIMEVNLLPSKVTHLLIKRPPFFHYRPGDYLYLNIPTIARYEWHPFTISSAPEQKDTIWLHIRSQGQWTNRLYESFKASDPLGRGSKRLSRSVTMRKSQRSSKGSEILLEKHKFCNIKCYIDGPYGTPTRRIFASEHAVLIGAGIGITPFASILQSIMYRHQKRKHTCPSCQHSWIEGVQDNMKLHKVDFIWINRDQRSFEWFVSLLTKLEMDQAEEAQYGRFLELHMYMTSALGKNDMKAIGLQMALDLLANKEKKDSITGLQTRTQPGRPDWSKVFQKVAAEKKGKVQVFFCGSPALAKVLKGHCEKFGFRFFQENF

Sequence of Torsin-1A (Homo sapiens) (O14656 whole entry, looked up): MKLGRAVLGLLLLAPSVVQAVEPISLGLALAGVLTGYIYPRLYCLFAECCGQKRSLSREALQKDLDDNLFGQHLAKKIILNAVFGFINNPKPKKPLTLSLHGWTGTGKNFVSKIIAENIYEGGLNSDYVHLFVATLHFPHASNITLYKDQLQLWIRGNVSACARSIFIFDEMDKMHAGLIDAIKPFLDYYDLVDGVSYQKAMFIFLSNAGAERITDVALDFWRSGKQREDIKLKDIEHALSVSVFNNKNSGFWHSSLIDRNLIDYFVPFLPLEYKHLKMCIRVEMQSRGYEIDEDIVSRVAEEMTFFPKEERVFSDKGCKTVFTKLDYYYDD
Sequence of Streptavidin (Streptomyces avidinii) (P22629 whole entry, looked up): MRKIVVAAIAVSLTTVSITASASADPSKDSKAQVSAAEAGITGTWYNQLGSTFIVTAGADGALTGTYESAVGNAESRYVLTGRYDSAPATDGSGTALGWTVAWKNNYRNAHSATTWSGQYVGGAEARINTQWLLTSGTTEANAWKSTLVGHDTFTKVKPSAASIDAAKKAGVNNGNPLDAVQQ
Sequence of NADPH oxidase 2 (Homo sapiens) (P04839 whole entry, looked up): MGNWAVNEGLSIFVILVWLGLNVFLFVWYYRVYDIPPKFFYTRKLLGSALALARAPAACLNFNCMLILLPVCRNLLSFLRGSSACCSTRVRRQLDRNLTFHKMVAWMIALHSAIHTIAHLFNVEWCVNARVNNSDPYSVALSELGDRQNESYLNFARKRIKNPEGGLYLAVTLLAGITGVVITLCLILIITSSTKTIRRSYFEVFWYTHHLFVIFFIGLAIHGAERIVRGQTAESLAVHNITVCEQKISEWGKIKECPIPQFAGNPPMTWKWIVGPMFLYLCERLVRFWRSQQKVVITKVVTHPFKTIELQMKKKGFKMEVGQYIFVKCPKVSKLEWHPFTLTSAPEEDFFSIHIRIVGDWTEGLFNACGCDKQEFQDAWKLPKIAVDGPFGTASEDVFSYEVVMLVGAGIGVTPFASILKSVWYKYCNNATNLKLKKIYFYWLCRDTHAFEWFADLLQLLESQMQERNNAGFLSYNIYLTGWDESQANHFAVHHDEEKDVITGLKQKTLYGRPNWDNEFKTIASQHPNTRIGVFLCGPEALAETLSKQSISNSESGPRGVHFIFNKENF
Sequence of NADPH oxidase 4 (Homo sapiens) (Q9NPH5 whole entry, looked up): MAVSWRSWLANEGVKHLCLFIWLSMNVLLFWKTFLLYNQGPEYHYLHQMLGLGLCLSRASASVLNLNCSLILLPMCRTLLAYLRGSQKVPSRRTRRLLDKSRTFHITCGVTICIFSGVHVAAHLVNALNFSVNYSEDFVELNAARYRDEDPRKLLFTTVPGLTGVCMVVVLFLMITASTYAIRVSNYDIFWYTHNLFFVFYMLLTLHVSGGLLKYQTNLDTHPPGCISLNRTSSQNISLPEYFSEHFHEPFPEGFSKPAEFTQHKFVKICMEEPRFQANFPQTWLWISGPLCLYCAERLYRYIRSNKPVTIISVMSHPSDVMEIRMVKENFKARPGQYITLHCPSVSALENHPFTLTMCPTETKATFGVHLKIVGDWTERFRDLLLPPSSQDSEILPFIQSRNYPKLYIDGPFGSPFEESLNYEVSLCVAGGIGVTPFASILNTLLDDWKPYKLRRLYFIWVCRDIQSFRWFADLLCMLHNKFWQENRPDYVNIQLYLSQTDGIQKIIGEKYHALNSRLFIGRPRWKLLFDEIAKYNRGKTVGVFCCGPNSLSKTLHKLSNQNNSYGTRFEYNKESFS

SMILES | composite z-score [1] | z-score [2] | z-score [3] | z-score [4] | z-score [5] | composite z-score [6] | composite z-score [7] | composite z-score (Torsin-1A (Homo sapiens) [8]) | composite z-score (Torsin-1A (Homo sapiens) [9]) | composite z-score [10] | z-score [11] | composite z-score [12] | z-score [13] | z-score [14] | z-score [15] | z-score [16] | z-score [17] | z-score [18] | z-score [19] | z-score [20]
O=C1C2C=CC(C(O)c3cccc4ccccc34)N(Nc3ccccc3F)C2C(=O)N1c1ccccc1 (stereo not given) | 0.115 | -0.586 (inactive) | -0.732 (inactive) | -0.62 (inactive) | 0.276 (inactive) | 1.66 | 0.103 | 1.44 | 0.993 | -0.458 | -0.875 (inactive) | 0.419 | 3.49 (inactive) | 1.34 (inactive) | -0.481 (inactive) | 1.05 (inactive) | -0.607 | -0.26 (inactive) | -2.65 (inactive) | -1.21
C=C[C@H](CO)NS(=O)(=O)c1ccc(Br)cc1 | -0.269 | 0.116 (inactive) | 0.564 (inactive) | 0.643 (inactive) | 1.79 (inactive) | 0.257 | -0.159 | 0.0757 | -0.0632 | 0.156 | 1.25 (inactive) | -0.24 | -0.261 (inactive) | -0.102 (inactive) | -0.154 (inactive) | 0.325 (inactive) | 0.0242 | 2.3 (inactive) | 0.447 (inactive) | 0.264
C=CCOC(=O)[C@H]1[C@@H]2C(=O)O[C@@H](c3ccccc3)[C@@H](c3ccccc3)N2[C@@H](c2ccc(OCCOC(=O)[C@H]3C[C@H]4C(=O)N[C@@H](CCCC[N+](C)(C)C)C(=O)N4[C@H]3c3ccc(O)cc3)cc2)[C@]12C(=O)Nc1ccc(I)cc12 | 0.232 | -0.326 (inactive) | -0.615 (inactive) | 0.415 (inactive) | -0.226 (inactive) | 0.134 | 0.0759 | 1.39 | -0.243 | 2.22 | -0.535 (inactive) | 0.275 | 3.9 (inactive) | 1.69 (inactive) | -3.16 (inactive) | 0.278 (inactive) | -0.519 | 0.595 (inactive) | 0.72 (inactive) | 0.895
CCC(CC)C(O)C1C=CC2C(=O)NC(=O)C2N1Nc1ccccn1 (stereo not given) | -0.108 | 1.06 (inactive) | -0.515 (inactive) | 0.246 (inactive) | 0.783 (inactive) | -0.12 | -0.016 | 0.147 | 0.317 | 0.186 | -0.613 (inactive) | 0.158 | 0.146 (inactive) | 0.519 (inactive) | -0.02 (inactive) | 0.973 (inactive) | -0.534 | -1.58 (inactive) | -2.05 (inactive) | -1.52
[N-]=[N+]=NCc1ccccc1[C@@H]1OC(c2ccc(OCCCO)cc2)=N[C@]1(Cc1ccccc1)C(N)=O | 0.601 | -1.72 (inactive) | -1.85 (inactive) | -1.19 (inactive) | -2.1 (inactive) | 2.03 | 0.228 | 0.162 | -0.106 | -0.315 | -0.451 (inactive) | 0.0429 | 21.9 (active) | 4.7 (inactive) | 2.64 (inactive) | 1.03 (inactive) | 0.929 | -2.06 (inactive) | 0.76 (inactive) | -2.22
CC(=O)NCCCC[C@@H]1NC(=O)[C@@H]2C[C@H](C(=O)NCCCCCNC(=O)CS)[C@H](c3cccc(OCCO)c3)N2C1=O | -0.149 | -1.12 (inactive) | -0.617 (inactive) | -1.48 (inactive) | -1.4 (inactive) | -0.526 | -0.101 | 0.653 | 0.541 | 1.62 | 1.52 (inactive) | 0.0536 | 1.33 (inactive) | -0.202 (inactive) | 0.344 (inactive) | -1.85 (inactive) | 0.697 | -1.05 (inactive) | 0.489 (inactive) | 0.0642
Cc1ccc([C@@H]2C[C@@H](Sc3ccccc3)[C@H](C(=O)O)CN2S(=O)(=O)c2ccc(C)cc2)cc1 | 0.387 | -0.758 (inactive) | -0.606 (inactive) | -0.676 (inactive) | 0.762 (inactive) | 1.39 | 0.122 | 0.877 | 0.244 | -0.053 | -1.07 (inactive) | 0.481 | 1.87 (inactive) | 0.835 (inactive) | -1.16 (inactive) | 0.759 (inactive) | -0.512 | 2.06 (inactive) | -1.97 (inactive) | -0.41
NCCCCCNC(=O)[C@@H]1C[C@@H]2C(=O)N[C@@H](Cc3ccccc3)C(=O)N2[C@@H]1c1ccc(O)cc1 | 0.0588 | 0.0478 (inactive) | -0.35 (inactive) | 0.281 (inactive) | -0.629 (inactive) | 1.38 | 0.174 | 0.202 | 0.394 | 1.2 | -1.16 (inactive) | 0.176 | 1.24 (inactive) | 0.24 (inactive) | -0.648 (inactive) | -0.116 (inactive) | -0.358 | 0.713 (inactive) | 0.539 (inactive) | -0.657
COc1ccc(-c2cc3c(c(-c4ccc(Oc5ccccc5)cc4)n2)[Si](C(C)C)(C(C)C)OC3)cn1 | -0.394 | -1.11 (inactive) | -0.0233 (inactive) | -0.127 (inactive) | -0.0129 (inactive) | 0.114 | 0.038 | -0.664 | -0.336 | 1.08 | -1.14 (inactive) | 0.0004 | 2.85 (inactive) | 1.54 (inactive) | 0.208 (inactive) | 0.85 (inactive) | -0.837 | 0.476 (inactive) | 0.412 (inactive) | 0.179
